From publication PMC11024108

Key:
[1] = biological target: 2-oxoglutarate dehydrogenase-like, mitochondrial (UniProt Q9ULD0); experiment: cross-link between two proteins; cross-linking mass spectrometry
[2] = biological target: ATPase inhibitor, mitochondrial (UniProt Q9UII2); experiment: as above
[3] = biological target: Stress-70 protein, mitochondrial (UniProt P38646); experiment: as above
[4] = biological target: AP-2 complex subunit beta (UniProt Q9DBG3); experiment: as above
[5] = biological target: ATP synthase F(0) complex subunit 8 (UniProt P03928); experiment: as above
[6] = biological target: Trifunctional enzyme subunit alpha, mitochondrial (UniProt P40939); experiment: as above
[7] = biological target: Trifunctional enzyme subunit beta, mitochondrial (UniProt P55084); experiment: as above
[8] = biological target: B-cell receptor-associated protein 31 (UniProt Q61335); experiment: as above
[9] = biological target: ATP-dependent 6-phosphofructokinase, platelet type (UniProt Q9WUA3); experiment: as above
[10] = biological target: 14-3-3 protein zeta/delta (UniProt P63101); experiment: as above
14-3-3 protein zeta/delta (UniProt P63101), sequence (P63101 whole entry, stated change not applied): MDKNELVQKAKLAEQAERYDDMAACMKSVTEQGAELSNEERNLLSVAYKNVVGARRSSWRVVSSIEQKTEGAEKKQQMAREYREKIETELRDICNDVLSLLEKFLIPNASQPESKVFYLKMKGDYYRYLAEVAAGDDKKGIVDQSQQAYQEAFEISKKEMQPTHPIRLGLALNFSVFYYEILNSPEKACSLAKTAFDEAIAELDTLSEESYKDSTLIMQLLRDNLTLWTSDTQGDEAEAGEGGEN

[11] = biological target: AP-2 complex subunit beta (UniProt P63010); experiment: as above
AP-2 complex subunit mu [12] = biological target: AP-2 complex subunit mu (UniProt Q96CW1); experiment: as above
[13] = biological target: Epidermal growth factor receptor substrate 15-like 1 (UniProt Q9UBC2); experiment: as above
[14] = biological target: Phosphatidylinositol-binding clathrin assembly protein (UniProt Q13492); experiment: as above
[15] = biological target: BOS complex subunit NOMO2 (UniProt Q5JPE7); experiment: as above
[16] = biological target: ATP synthase F(0) complex subunit e, mitochondrial (UniProt P56385); experiment: as above
ATP synthase F(0) complex subunit e, mitochondrial, sequence (P56385 whole entry, one chain of several): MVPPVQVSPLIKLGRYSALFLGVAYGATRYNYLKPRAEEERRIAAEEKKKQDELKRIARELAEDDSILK

[17] = biological target: Adenylate kinase 2, mitochondrial (UniProt P54819); experiment: as above
Cytochrome c = Cytochrome c (UniProt P99999); experiment: as above
[18] = biological target: Glycerol-3-phosphate dehydrogenase, mitochondrial (UniProt P43304); experiment: as above
[19] = biological target: Bifunctional glutamate/proline--tRNA ligase (UniProt Q8CGC7); experiment: as above
Amphiphysin = Amphiphysin (UniProt Q7TQF7); experiment: as above
Alpha-internexin = Alpha-internexin (UniProt P46660); experiment: as above
Alpha-internexin, sequence (P46660 whole entry): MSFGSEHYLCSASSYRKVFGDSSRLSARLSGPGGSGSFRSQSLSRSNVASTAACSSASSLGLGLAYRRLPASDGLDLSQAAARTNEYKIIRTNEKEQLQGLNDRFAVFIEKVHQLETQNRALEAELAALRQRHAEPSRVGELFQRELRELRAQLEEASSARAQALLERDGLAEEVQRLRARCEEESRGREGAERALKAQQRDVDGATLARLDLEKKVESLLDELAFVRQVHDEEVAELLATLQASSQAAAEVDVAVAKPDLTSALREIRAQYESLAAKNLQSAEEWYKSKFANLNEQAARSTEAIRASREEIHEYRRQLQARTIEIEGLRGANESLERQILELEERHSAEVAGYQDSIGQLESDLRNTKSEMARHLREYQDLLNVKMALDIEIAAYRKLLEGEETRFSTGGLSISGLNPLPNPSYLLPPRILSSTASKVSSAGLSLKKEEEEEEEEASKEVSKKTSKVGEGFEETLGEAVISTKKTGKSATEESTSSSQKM

[20] = biological target: Neurofilament heavy polypeptide (UniProt P19246); experiment: as above
[21] = biological target: Neurofilament medium polypeptide (UniProt P08553); experiment: as above
Ataxin-2 = Ataxin-2 (UniProt Q99700); experiment: as above
[22] = biological target: ADP-ribosylation factor-like protein 8B (UniProt Q9NVJ2); experiment: as above
[23] = biological target: AP-3 complex subunit mu-1 (UniProt Q9Y2T2); experiment: as above
[24] = biological target: AP2-associated protein kinase 1 (UniProt Q3UHJ0); experiment: as above
AP2-associated protein kinase 1, sequence (Q3UHJ0 whole entry): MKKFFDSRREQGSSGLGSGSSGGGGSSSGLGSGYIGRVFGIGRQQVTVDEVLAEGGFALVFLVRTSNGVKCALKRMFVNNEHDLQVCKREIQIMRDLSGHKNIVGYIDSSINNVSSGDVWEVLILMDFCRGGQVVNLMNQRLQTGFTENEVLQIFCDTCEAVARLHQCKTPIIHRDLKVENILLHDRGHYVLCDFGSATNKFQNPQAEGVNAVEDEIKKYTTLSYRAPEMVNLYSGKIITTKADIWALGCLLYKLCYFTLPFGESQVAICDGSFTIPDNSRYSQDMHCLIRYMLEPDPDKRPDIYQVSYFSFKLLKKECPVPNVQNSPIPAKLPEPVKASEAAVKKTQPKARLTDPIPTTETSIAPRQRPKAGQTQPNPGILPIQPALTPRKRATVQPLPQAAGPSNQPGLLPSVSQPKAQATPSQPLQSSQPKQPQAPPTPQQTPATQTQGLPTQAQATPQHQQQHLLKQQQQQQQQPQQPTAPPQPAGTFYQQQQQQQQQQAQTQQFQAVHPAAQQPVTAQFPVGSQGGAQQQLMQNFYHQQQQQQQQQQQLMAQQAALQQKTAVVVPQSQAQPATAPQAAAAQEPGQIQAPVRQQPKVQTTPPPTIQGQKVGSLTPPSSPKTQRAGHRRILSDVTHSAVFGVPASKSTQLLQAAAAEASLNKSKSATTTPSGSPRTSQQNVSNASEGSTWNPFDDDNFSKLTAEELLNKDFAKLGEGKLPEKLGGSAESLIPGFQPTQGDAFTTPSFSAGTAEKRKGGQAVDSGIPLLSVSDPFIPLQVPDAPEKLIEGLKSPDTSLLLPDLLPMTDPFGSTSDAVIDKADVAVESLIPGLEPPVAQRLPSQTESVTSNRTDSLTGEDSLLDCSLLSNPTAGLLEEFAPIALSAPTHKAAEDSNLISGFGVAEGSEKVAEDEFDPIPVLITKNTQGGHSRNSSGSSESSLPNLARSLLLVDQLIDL

[25] = biological target: Aconitate hydratase, mitochondrial (UniProt Q99798); experiment: as above
[26] = biological target: Malate dehydrogenase, mitochondrial (UniProt P40926); experiment: as above
Actin, cytoplasmic 1 = Actin, cytoplasmic 1 (UniProt P60710); experiment: as above
[27] = biological target: 14-3-3 protein zeta/delta (UniProt P63104); experiment: as above
[28] = biological target: 3-hydroxyisobutyryl-CoA hydrolase, mitochondrial (UniProt Q6NVY1); experiment: as above
AP-2 complex subunit mu [29] = biological target: AP-2 complex subunit mu (UniProt P84091); experiment: as above
[30] = biological target: AP-2 complex subunit sigma (UniProt P62743); experiment: as above
[31] = biological target: SH3-containing GRB2-like protein 3-interacting protein 1 (UniProt Q8VD37); experiment: as above
[32] = biological target: Brain acid soluble protein 1 (UniProt Q91XV3); experiment: as above
P2X purinoceptor 7 = P2X purinoceptor 7 (UniProt Q9Z1M0); experiment: as above
[33] = biological target: ATP synthase peripheral stalk subunit d, mitochondrial (UniProt Q9DCX2); experiment: as above
ADP/ATP translocase 2 = ADP/ATP translocase 2 (UniProt P51881); experiment: as above
[34] = biological target: Actin-binding protein WASF1 (UniProt Q8R5H6); experiment: as above
Annexin A11 = Annexin A11 (UniProt P50995); experiment: as above
[35] = biological target: ATP synthase F(1) complex subunit alpha, mitochondrial (UniProt P25705); experiment: as above
[36] = biological target: AP-3 complex subunit beta-2 (UniProt Q9JME5); experiment: as above
[37] = biological target: AP-3 complex subunit sigma-1 (UniProt Q9DCR2); experiment: as above
[38] = biological target: Elongation factor Tu, mitochondrial (UniProt P49411); experiment: cross-linking mass spectrometry
[39] = biological target: Large ribosomal subunit protein bL12m (UniProt P52815); experiment: cross-linking mass spectrometry
[40] = biological target: Large ribosomal subunit protein mL45 (UniProt Q9BRJ2); experiment: cross-linking mass spectrometry
[41] = biological target: Leucine-rich PPR motif-containing protein, mitochondrial (UniProt P42704); experiment: cross-linking mass spectrometry
[42] = biological target: 3-hydroxyacyl-CoA dehydrogenase type-2 (UniProt Q99714); experiment: cross-link between two proteins; cross-linking mass spectrometry
[43] = biological target: ATP synthase peripheral stalk subunit OSCP, mitochondrial (UniProt P48047); experiment: as above
[44] = biological target: Acyl-coenzyme A thioesterase 9, mitochondrial (UniProt Q9Y305); experiment: as above
[45] = biological target: Alpha-aminoadipic semialdehyde dehydrogenase (UniProt P49419); experiment: as above
[46] = biological target: Aspartate--tRNA ligase, mitochondrial (UniProt Q6PI48); experiment: as above
[47] = biological target: Delta(3,5)-Delta(2,4)-dienoyl-CoA isomerase, mitochondrial (UniProt Q13011); experiment: as above
[48] = biological target: Elongation factor G, mitochondrial (UniProt Q96RP9); experiment: as above
[49] = biological target: Heat shock protein 75 kDa, mitochondrial (UniProt Q12931); experiment: as above
[50] = biological target: Hydroxyacyl-coenzyme A dehydrogenase, mitochondrial (UniProt Q16836); experiment: as above
[51] = biological target: Isocitrate dehydrogenase [NAD] subunit alpha, mitochondrial (UniProt P50213); experiment: as above
[52] = biological target: NADH dehydrogenase [ubiquinone] 1 alpha subcomplex subunit 5 (UniProt Q16718); experiment: as above
[53] = biological target: Polyribonucleotide nucleotidyltransferase 1, mitochondrial (UniProt Q8TCS8); experiment: as above
[54] = biological target: Presequence protease, mitochondrial (UniProt Q5JRX3); experiment: as above
[55] = biological target: Solute carrier family 25 member 3 (UniProt Q00325); experiment: as above
Solute carrier family 25 member 3, sequence (Q00325 whole entry): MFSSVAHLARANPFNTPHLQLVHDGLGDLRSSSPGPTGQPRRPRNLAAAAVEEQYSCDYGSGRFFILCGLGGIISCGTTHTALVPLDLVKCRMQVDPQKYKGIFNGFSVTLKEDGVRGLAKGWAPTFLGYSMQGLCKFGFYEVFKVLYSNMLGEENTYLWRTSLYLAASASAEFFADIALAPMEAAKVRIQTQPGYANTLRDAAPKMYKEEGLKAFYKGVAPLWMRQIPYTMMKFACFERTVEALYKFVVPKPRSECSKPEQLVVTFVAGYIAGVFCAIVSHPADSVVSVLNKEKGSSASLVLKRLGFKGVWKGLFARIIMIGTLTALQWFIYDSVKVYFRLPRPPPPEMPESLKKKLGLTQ

[56] = biological target: Stomatin-like protein 2, mitochondrial (UniProt Q9UJZ1); experiment: as above
[57] = biological target: Succinate-semialdehyde dehydrogenase, mitochondrial (UniProt P51649); experiment: as above
[58] = biological target: Transcription factor A, mitochondrial (UniProt Q00059); experiment: as above
[59] = biological target: Tyrosine--tRNA ligase, mitochondrial (UniProt Q9Y2Z4); experiment: as above
Zeta-crystallin = Zeta-crystallin (UniProt Q08257); experiment: as above
Alpha-actinin-2 = Alpha-actinin-2 (UniProt Q9JI91); experiment: as above
[60] = biological target: Charged multivesicular body protein 3 (UniProt Q9Y3E7); experiment: cross-linking mass spectrometry
[61] = biological target: Charged multivesicular body protein 2b (UniProt Q9UQN3); experiment: cross-link between two proteins; cross-linking mass spectrometry
[62] = biological target: COMM domain-containing protein 8 (UniProt Q9CZG3); experiment: as above
Calnexin = Calnexin (UniProt P27824); experiment: as above
[63] = biological target: Transmembrane emp24 domain-containing protein 10 (UniProt P49755); experiment: as above
Calreticulin = Calreticulin (UniProt P27797); experiment: as above
Calreticulin, sequence (P27797 whole entry): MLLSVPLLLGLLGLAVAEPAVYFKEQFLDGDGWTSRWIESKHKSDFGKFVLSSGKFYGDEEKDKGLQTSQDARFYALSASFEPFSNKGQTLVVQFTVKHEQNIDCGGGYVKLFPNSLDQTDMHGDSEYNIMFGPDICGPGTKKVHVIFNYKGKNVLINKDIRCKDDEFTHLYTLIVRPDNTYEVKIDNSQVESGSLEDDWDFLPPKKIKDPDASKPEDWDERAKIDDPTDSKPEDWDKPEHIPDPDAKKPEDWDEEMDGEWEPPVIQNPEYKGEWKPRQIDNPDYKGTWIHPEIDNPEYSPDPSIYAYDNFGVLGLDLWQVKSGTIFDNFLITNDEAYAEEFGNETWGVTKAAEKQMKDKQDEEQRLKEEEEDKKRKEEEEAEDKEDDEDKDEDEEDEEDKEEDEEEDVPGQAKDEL

ATP synthase peripheral stalk subunit d, mitochondrial, O75947, sequence (O75947 whole entry): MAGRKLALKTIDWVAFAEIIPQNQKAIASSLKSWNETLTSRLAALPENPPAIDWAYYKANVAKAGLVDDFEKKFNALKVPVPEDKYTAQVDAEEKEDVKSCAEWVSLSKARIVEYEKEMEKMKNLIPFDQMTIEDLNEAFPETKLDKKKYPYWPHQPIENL
AP-2 complex subunit beta (UniProt Q9DBG3), sequence (Q9DBG3 whole entry, one chain of several): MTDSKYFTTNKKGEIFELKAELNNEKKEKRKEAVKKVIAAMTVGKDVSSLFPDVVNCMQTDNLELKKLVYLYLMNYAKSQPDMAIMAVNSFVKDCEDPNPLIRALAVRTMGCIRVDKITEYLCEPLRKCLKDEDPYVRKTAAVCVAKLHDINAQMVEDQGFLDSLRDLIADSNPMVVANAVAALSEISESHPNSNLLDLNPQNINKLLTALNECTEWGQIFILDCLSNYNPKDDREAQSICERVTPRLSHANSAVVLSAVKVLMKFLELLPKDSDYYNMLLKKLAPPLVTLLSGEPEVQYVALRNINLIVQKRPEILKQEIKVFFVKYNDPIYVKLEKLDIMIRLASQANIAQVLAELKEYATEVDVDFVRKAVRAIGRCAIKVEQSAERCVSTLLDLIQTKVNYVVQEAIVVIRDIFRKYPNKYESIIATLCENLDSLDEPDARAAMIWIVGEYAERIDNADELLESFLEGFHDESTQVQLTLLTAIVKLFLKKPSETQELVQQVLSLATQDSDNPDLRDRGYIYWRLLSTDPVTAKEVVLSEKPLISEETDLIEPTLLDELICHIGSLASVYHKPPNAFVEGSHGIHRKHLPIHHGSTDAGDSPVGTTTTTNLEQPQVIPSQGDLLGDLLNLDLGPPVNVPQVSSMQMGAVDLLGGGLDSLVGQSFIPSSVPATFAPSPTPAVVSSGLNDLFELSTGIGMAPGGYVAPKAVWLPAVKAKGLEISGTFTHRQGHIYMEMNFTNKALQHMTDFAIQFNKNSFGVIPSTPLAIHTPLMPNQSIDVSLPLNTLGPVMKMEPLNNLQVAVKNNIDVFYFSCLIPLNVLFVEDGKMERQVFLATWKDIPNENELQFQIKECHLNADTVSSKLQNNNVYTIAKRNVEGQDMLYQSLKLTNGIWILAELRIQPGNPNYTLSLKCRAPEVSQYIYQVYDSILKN
Glyceraldehyde-3-phosphate dehydrogenase, P16858, sequence (P16858 whole entry): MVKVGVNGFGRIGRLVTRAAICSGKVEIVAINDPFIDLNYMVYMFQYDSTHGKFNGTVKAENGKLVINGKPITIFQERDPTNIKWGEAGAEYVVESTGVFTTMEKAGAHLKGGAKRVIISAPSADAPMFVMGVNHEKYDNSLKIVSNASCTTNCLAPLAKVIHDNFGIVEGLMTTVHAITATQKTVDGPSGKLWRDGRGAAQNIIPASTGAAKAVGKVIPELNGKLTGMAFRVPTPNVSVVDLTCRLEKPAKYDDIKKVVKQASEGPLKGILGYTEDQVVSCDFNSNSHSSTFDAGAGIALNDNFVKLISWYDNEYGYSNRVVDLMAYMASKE
Trifunctional enzyme subunit alpha, mitochondrial, P40939, sequence (P40939 whole entry): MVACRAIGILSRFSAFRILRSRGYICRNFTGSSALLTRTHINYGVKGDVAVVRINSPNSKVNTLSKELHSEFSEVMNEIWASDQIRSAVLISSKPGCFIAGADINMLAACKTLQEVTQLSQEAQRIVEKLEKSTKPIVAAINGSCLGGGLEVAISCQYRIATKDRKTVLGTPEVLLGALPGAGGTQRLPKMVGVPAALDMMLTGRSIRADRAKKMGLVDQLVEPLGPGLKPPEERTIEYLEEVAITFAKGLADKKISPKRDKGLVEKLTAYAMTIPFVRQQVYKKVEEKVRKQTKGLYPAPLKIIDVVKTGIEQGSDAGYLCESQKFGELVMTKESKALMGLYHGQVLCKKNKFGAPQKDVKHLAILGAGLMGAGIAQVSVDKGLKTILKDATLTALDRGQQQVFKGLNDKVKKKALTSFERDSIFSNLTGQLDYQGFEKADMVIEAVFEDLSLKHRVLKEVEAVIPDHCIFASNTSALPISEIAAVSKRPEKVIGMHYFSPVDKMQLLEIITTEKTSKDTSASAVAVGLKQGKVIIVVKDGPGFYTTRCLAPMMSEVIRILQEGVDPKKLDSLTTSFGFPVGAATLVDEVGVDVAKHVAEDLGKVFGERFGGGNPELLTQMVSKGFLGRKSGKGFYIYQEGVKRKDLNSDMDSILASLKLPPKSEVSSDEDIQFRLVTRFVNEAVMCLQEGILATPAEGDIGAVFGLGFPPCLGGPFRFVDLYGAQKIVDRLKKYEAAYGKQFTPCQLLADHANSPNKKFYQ
Peptidyl-prolyl cis-trans isomerase B, P23284, sequence (P23284 whole entry): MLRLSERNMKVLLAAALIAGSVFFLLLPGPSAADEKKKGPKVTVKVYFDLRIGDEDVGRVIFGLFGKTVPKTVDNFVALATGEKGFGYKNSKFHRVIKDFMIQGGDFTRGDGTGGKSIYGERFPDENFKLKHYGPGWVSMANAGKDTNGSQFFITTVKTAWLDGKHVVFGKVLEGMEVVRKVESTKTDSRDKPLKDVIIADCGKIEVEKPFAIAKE

2-oxoglutarate dehydrogenase complex component E1, Q02218
listed as a hit [1]: yes

ATP synthase F(1) complex subunit gamma, mitochondrial, P36542
listed as a hit [2]: yes | listed as a hit [3]: yes

SH3-containing GRB2-like protein 3-interacting protein 1, Q8VD37
listed as a hit [4]: yes

ATP synthase peripheral stalk subunit d, mitochondrial, O75947
listed as a hit [5]: yes | listed as a hit [6]: yes | listed as a hit [7]: yes

B-cell receptor-associated protein 29, Q61334
listed as a hit [8]: yes

ATP-dependent 6-phosphofructokinase, muscle type, P47857
listed as a hit [9]: yes

14-3-3 protein gamma, P61982
listed as a hit [10]: yes

AP-2 complex subunit alpha-2, O94973
listed as a hit [11]: yes | listed as a hit (AP-2 complex subunit mu [12]): yes | listed as a hit [13]: yes | listed as a hit [14]: yes

BOS complex subunit NOMO3, P69849
listed as a hit [15]: yes

Trifunctional enzyme subunit beta, mitochondrial, P55084
listed as a hit [16]: yes

Prohibitin 1, P35232
listed as a hit [17]: yes | listed as a hit (Cytochrome c): yes | listed as a hit [18]: yes

Isoleucine--tRNA ligase, cytoplasmic, Q8BU30
listed as a hit [19]: yes

Myc box-dependent-interacting protein 1, O08539
listed as a hit (Amphiphysin): yes

Adaptin ear-binding coat-associated protein 1, Q9CR95
listed as a hit [4]: yes

Neurofilament light polypeptide, P08551
listed as a hit (Alpha-internexin): yes | listed as a hit [20]: yes | listed as a hit [21]: yes

Ataxin-2-like protein, Q8WWM7
listed as a hit (Ataxin-2): yes

AP-2 complex subunit mu, Q96CW1
listed as a hit [22]: yes

AP-3 complex subunit beta-1, O00203
listed as a hit [23]: yes

AP-2 complex subunit alpha-1, P17426
listed as a hit [4]: yes | listed as a hit [24]: yes

AP-2 complex subunit mu, P84091
listed as a hit [4]: yes | listed as a hit [24]: yes

Fumarate hydratase, mitochondrial, P07954
listed as a hit [25]: yes | listed as a hit [26]: yes

Adenylyl cyclase-associated protein 1, P40124
listed as a hit (Actin, cytoplasmic 1): yes

14-3-3 protein gamma, P61981
listed as a hit [27]: yes

Mitochondrial-processing peptidase subunit alpha, Q10713
listed as a hit [28]: yes

AP-1 complex subunit beta-1, O35643
listed as a hit (AP-2 complex subunit mu [29]): yes | listed as a hit [30]: yes | listed as a hit [31]: yes

Neurofilament medium polypeptide, P08553
listed as a hit (Alpha-internexin): yes

Glyceraldehyde-3-phosphate dehydrogenase, P16858
listed as a hit [32]: yes | listed as a hit (P2X purinoceptor 7): yes

14-3-3 protein epsilon, P62259
listed as a hit [10]: yes

ATP synthase peripheral stalk subunit F6, mitochondrial, P97450
listed as a hit [33]: yes

ADP/ATP translocase 1, P48962
listed as a hit (ADP/ATP translocase 2): yes

WD repeat-containing protein 1, O88342
listed as a hit (Actin, cytoplasmic 1): yes

Cytoplasmic FMR1-interacting protein 2, Q5SQX6
listed as a hit [34]: yes

Annexin A7, P20073
listed as a hit (Annexin A11): yes

ATP synthase peripheral stalk subunit b, mitochondrial, P24539
listed as a hit [35]: yes

Neurofilament heavy polypeptide, P19246
listed as a hit (Alpha-internexin): yes

AP-3 complex subunit delta-1, O54774
listed as a hit [36]: yes | listed as a hit [37]: yes

Malate dehydrogenase, mitochondrial, P40926
listed as a hit [38]: yes | listed as a hit [39]: yes | listed as a hit [40]: yes | listed as a hit [41]: yes | listed as a hit [42]: yes | listed as a hit [43]: yes | listed as a hit [44]: yes | listed as a hit [45]: yes | listed as a hit [46]: yes | listed as a hit [47]: yes | listed as a hit [48]: yes | listed as a hit [49]: yes | listed as a hit [50]: yes | listed as a hit [51]: yes | listed as a hit [52]: yes | listed as a hit [53]: yes | listed as a hit [54]: yes | listed as a hit [55]: yes | listed as a hit [56]: yes | listed as a hit [57]: yes | listed as a hit [58]: yes | listed as a hit [59]: yes | listed as a hit (Zeta-crystallin): yes

Trifunctional enzyme subunit alpha, mitochondrial, P40939
listed as a hit [16]: yes | listed as a hit [55]: yes

Synaptopodin, Q8CC35
listed as a hit (Alpha-actinin-2): yes

Charged multivesicular body protein 1a, Q9HD42
listed as a hit [60]: yes | listed as a hit [61]: yes

COMM domain-containing protein 1, Q8K4M5
listed as a hit [62]: yes

Peptidyl-prolyl cis-trans isomerase B, P23284
listed as a hit (Calnexin): yes | listed as a hit [63]: yes

Endoplasmic reticulum chaperone BiP, P11021
listed as a hit (Calreticulin): yes
